# PMC5540273 (PLoS ONE, 2017)
# Read-outs that look alike come from different tables or passages of the source.
# Key:
# [1] = system: T1, GRK2; conditions: concentration: 1 μM, replicates: in singlicate; n = 1
# T1 construct: gene ADRBK1
# [2] = system: T2, GRK3; conditions: concentration: 1 μM, replicates: in singlicate; n = 1
# T2 construct: gene ADRBK2
# [3] = system: GRK4; conditions: concentration: 1 μM, replicates: in singlicate; n = 1
# [4] = system: GRK7; conditions: concentration: 1 μM, replicates: in singlicate; n = 1
# [5] = system: GSK3A; conditions: concentration: 1 μM, replicates: in singlicate; n = 1
# [6] = system: GSK3B; conditions: n = 1
# [7] = system: T3, HASPIN; conditions: concentration: 1 μM, replicates: in singlicate; n = 1
# T3 construct: gene GSG2
# [8] = system: HCK; conditions: concentration: 1 μM, replicates: in singlicate; n = 1
# [9] = system: HIPK1; conditions: concentration: 1 μM, replicates: in singlicate; n = 1
# [10] = system: HIPK2; conditions: concentration: 1 μM, replicates: in singlicate; n = 1
# [11] = concentration: 1 μM, replicates: in singlicate
# 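Also: KINOMEscan kinase panel screen.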
Structure (SMILES),%Inh [1] [%],%Inh [2] [%],%Inh [3] [%],%Inh [4] [%],%Inh [5] [%],"%Inh [6, 11] [%]",%Inh [7] [%],%Inh [8] [%],%Inh [9] [%],%Inh [10] [%],%Inh ([6]; 1 µM) [%]
Cc1ccc(Oc2ccc(Nc3ncnc4cc[nH]c34)cc2C)cn1,0,28,0,44,0,0,8,16,20,11,
CCS(=O)c1ccc(-c2coc3ccc(-c4nnc(C)o4)cc23)cc1 (centres unmarked),0,5,21,19,91.6,58,17,33,30,43,
CCc1ccc(-c2ccc3c(c2)-c2nn(C)cc2S(=O)(=O)N3C)cc1,0,0,0,0,30,0,23,2,0,0,
COc1ccc(-c2cc3c(C)nc(N)nc3n([C@H]3CC[C@H](OCCO)CC3)c2=O)cn1,17,0,1,1,0,1,33,13,17,0,
COc1cccc(C2=C(Nc3cccc(C(=O)O)c3)C(=O)NC2=O)c1 [SB-390770],0,22,0,0,51,,10,0,0,0,31
Nc1ncnc2c1ncn2-c1ccc(Cl)cc1 [AH2635],0,41,0,0,14,0,21,0,0,0,
O=C(Nc1ccc2c(c1)OCO2)NC1CCN(c2ccnc(NCc3ccc(F)cc3)n2)CC1 [GSK1379859],0,0,0,0,2,8,0,0,0,0,
Cc1c(Cn2c(C)nn3c(=O)cc(N4CCO[C@H](C)C4)nc23)cccc1C(F)(F)F [GSK2373690],0,18,3,0,13,6,0,0,13,0,
O=C(NCCNc1ccnc(Nc2ccc(F)cc2)n1)Nc1ccc2c(c1)OCO2 [GSK1379882],0,0,0,0,34,6,0,0,0,0,
Cn1c(=O)c(F)c(Nc2ccc(I)cc2F)c2c(=O)n(OC[C@H](O)CO)cnc21,0,0,0,0,0,3,4,10,52,0,
CCC(=O)c1c(-c2ccccc2)c2cc(Cl)ccc2c(=O)n1Cc1cc(S(C)(=O)=O)n(CC(F)F)n1,0,0,4,0,0,0,26,0,25,0,
CCC(=O)c1c(-c2ccccc2)c2cc(Cl)ccc2c(=O)n1Cc1cc(S(C)(=O)=O)n(CC(N)=O)n1,0,0,0,0,6,0,0,24,29,0,
Nc1ncnc2c1ncn2-c1cccc2ccccc12 [SKF-97184],0,0,14,4,8,23,60,7,34,0,
Nc1ncnc2c1ncn2-c1cccc(F)c1 [SKF-97560],61,40,0,4,18,13,45,0,12,16,
Cl.NS(=O)(=O)c1cccc(Nc2cc(-c3ccc(F)cc3)n[nH]2)c1 [GW824645],0,21,0,0,0,6,51,13,36,10,
COc1ccc(-n2cnc3c(N)ncnc32)cc1 [SKF-97236],12,0,22,3,6,15,0,0,24,5,

Structure (SMILES),%Inh [1] [%],%Inh [2] [%],%Inh [3] [%],%Inh [4] [%],%Inh [5] [%],"%Inh [6, 11] [%]",%Inh [7] [%],%Inh [8] [%],%Inh [9] [%],%Inh [10] [%],%Inh ([6]; 1 µM) [%]
FC(F)(F)c1ccc(-c2ncn(CCCN3CCOCC3)c2-c2ccncc2)cc1 [SB-217780],5,0,26,0,0,25,11,8,18,52,
COc1cccc(-n2cnc3c(N)ncnc32)c1 [SKF-97416],0,11,10,27,0,35,0,8,18,22,
Cc1nnc(-c2ccc(C)c(-c3ccc(C(=O)O)cc3)c2)o1 [GW608005],0,0,0,0,7,0,0,0,0,0,
CC(C)(C)c1ccc(C(=O)Nc2cn3cc(-c4ccccc4)ccc3n2)cc1,0,0,26,0,12,30,0,13,43,52,
COc1cc(Nc2nccc(N3CCC(NC(=O)C4COc5ccccc5O4)C3)n2)cc(OC)c1OC (centres unmarked) [GSK1379761],0,38,0,0,0,3,55,0,0,0,
COc1ccc(-c2coc3ccc(-c4nnc(SCc5cccc(C#N)c5)o4)cc23)cc1,0,0,0,27,96.1,45,0,20,32,24,
Cl.c1ccc(Cn2cnc3cc(Nc4ncnc5ccccc45)ccc32)cc1 [GW272142],0,50,0,0,0,1,0,0,0,0,
CCC(=O)c1c(-c2ccccc2)c2cc(Cl)ccc2c(=O)n1Cc1cc(C(=O)NC2CC2)n(C)n1,0,23,0,12,0,13,25,22,0,8,
COc1ccc(Nc2nccc(N3CCC(NS(=O)(=O)c4ccc(NC(C)=O)cc4)C3)n2)cc1 (centres unmarked) [GSK1379729],3,0,49,0,0,7,19,7,0,20,
CCS(=O)(=O)c1ccc(OC)c(Nc2ncc(-c3ccc(F)cc3)o2)c1.Cl [GW591947],0,0,0,0,8,0,0,0,33,0,
O=C(Nc1n[nH]c2cc(-c3ccccc3F)ccc12)C1CC1 [SB-733371],0,0,26,0,24,19,22,0,2,0,
Fc1cccc(CSc2nnc(-c3ccc4c(c3)CCO4)o2)c1,35,10,0,19,64,,20,1,18,30,37
CN1C(=O)C(Nc2cc(Cl)c(O)c(Cl)c2)=C(c2ccc(Cl)cc2)C1=O [SB-404321],22,28,96.7,0,0,0,0,0,0,38,
CCCNC(=O)Nc1ccc(Oc2ncnc3ccn(C)c23)cc1,40,0,6,29,0,21,41,7,35,29,
CN(C)c1cc(-c2ccc3c(N)n[nH]c3c2)nc(N)n1 [GSK2219329],0,0,0,0,0,5,0,0,0,0,
COc1cccc(C2=C(N(C)c3ccccc3)C(=O)NC2=O)c1 [SB-334865],0,5,0,0,0,24,2,0,0,0,
